Experimental data published in PubChem BioAssay (NCI).
About 83,000 compounds went through this panel and 20% of them were active in at least one assay; those are over-represented in the sample as a whole.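 Interpretation: 100, growth as untreated; towards 0, rising growth inhibition; 0, no net growth; 0 to -100, cell death. Compounds scoring below 10 were considered active.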 Values without a mark were called inactive. The source made the active and inactive calls.

Key:
Assay in all cases: NCI-60 one-dose screen, 48 h (100 = growth as untreated, 0 = no growth, -100 = all killed)
Details in all cases: 10 µM unless noted
SK-MEL-2 melanoma = system: SK-MEL-2 melanoma
EKVX NSCLC = system: EKVX NSCLC
SN12C renal = system: SN12C renal
UO-31 renal = system: UO-31 renal
TK-10 renal = system: TK-10 renal
ACHN renal = system: ACHN renal
CAKI-1 renal = system: CAKI-1 renal
A498 renal = system: A498 renal
CCRF-CEM leukemia = system: CCRF-CEM leukemia
MOLT-4 leukemia = system: MOLT-4 leukemia
SR leukemia = system: SR leukemia
RPMI-8226 leukemia = system: RPMI-8226 leukemia
OVCAR-8 ovarian = system: OVCAR-8 ovarian
OVCAR-5 ovarian = system: OVCAR-5 ovarian
SK-OV-3 ovarian = system: SK-OV-3 ovarian
IGROV1 ovarian = system: IGROV1 ovarian
OVCAR-3 ovarian = system: OVCAR-3 ovarian
HS 578T breast = system: HS 578T breast
NCI/ADR-RES ovarian = system: NCI/ADR-RES ovarian

| Compound | growth (SK-MEL-2 melanoma) | growth (EKVX NSCLC) | growth (SN12C renal) | growth (UO-31 renal) | growth (TK-10 renal) | growth (ACHN renal) | growth (CAKI-1 renal) | growth (A498 renal) | growth (CCRF-CEM leukemia) | growth (MOLT-4 leukemia) | growth (SR leukemia) | growth (RPMI-8226 leukemia) | growth (OVCAR-8 ovarian) | growth (OVCAR-5 ovarian) | growth (SK-OV-3 ovarian) | growth (IGROV1 ovarian) | growth (OVCAR-3 ovarian) | growth (HS 578T breast) | growth (NCI/ADR-RES ovarian) |
| --- | --- | --- | --- | --- | --- | --- | --- | --- | --- | --- | --- | --- | --- | --- | --- | --- | --- | --- | --- |
| CC(C)=CCC[C@](C)(O)[C@H]1CC[C@]2(C)[C@@H]1CC[C@@H]1[C@@]3(C)CC[C@H](OC(=O)CCC(=O)O)C(C)(C)[C@@H]3CC[C@]12C | -13.1% [100 µM] (active) | 45.3% [100 µM] | 15% [100 µM] | 19.5% [100 µM] | 49.6% [100 µM] | 21.4% [100 µM] | 21.4% [100 µM] | 40.1% [100 µM] | 3.55% [100 µM] (active) | 5.86% [100 µM] (active) | 29% [100 µM] | 9.12% [100 µM] (active) | 24.7% [100 µM] | 41.7% [100 µM] | 42.4% [100 µM] | 15.3% [100 µM] | -32.1% [100 µM] (active) | 41.2% [100 µM] | 29.9% [100 µM] |
| CCN(CC)c1ccc2cc(C(Nc3ccc(Br)c(C(F)(F)F)c3)c3nnnn3C(C)(C)C)c(=O)oc2c1 (centres undefined) | 89.9% | 87.7% | 90.4% | 74% | 83.9% | 99.1% | 85% | 67.6% | 92.1% | 69.6% | 98.8% | 87.1% | 91.5% | 92% | 84.7% | 106% | 104% | 79.6% | 93.8% |
| CC1(C)C(=O)/C(=C\c2ccco2)C[C@]2(C)[C@H]3CC=C4[C@@H]5C[C@](C)(C(=O)O)CC[C@]5(C)CC[C@@]4(C)[C@]3(C)CC[C@@H]12 | -57.5% [100 µM] (active) | -71.4% [100 µM] (active) | -50.8% [100 µM] (active) | -95.5% [100 µM] (active) | -46.1% [100 µM] (active) | -79.9% [100 µM] (active) | -66.6% [100 µM] (active) | -89.2% [100 µM] (active) | -22.7% [100 µM] (active) | -21% [100 µM] (active) | 46.8% [100 µM] | 0.425% [100 µM] (active) | -46.1% [100 µM] (active) | -46.2% [100 µM] (active) | -77.2% [100 µM] (active) | -61.9% [100 µM] (active) | -60.1% [100 µM] (active) | -16.2% [100 µM] (active) | -49.5% [100 µM] (active) |
| CC1(C)NCCC[C@]2(C)[C@H]3C=CC4=C5C[C@](C)(CO)CC[C@]5(C)CC[C@@]4(C)[C@]3(C)CC[C@@H]12 | -84.9% [100 µM] (active) | -87.1% [100 µM] (active) | -94% [100 µM] (active) | -98.1% [100 µM] (active) | -78.3% [100 µM] (active) | -95.4% [100 µM] (active) | -96.5% [100 µM] (active) | -88.7% [100 µM] (active) | -44.1% [100 µM] (active) | -56.7% [100 µM] (active) | -5.08% [100 µM] (active) | -43.8% [100 µM] (active) | -57.8% [100 µM] (active) | -98.7% [100 µM] (active) | -80.1% [100 µM] (active) | -84.5% [100 µM] (active) | -78.8% [100 µM] (active) | -46.8% [100 µM] (active) | -86.4% [100 µM] (active) |
| N#C/C(C(=O)c1ccccc1)=C1/C(=O)Nc2ccc(F)cc21 | 108% | 94.2% | 98% | 74% | 122% | 92.6% | 86.3% | 81.1% | 116% | 104% | 118% | 104% | 101% | 106% | 84.5% | 97.4% | 106% | 98.6% | 97.5% |
| CC(=O)O.CC(=O)O.O.[Fe] | 109% | 147% | 95.2% | 89% | 105% | 107% | 130% | 89.8% | 131% | 116% | 124% | 135% | 99.1% | 105% | 94.1% | 106% | 108% | 93.2% | 102% |
